What all share (assay): NCI-60 one-dose screen, 48 h (100 = growth as untreated, 0 = no growth, -100 = all killed)
Common to all, as to conditions: 10 µM unless noted

Assay [1] has as its system SR leukemia.
Assay [2] relates to RPMI-8226 leukemia.
For assay [3], the system named is OVCAR-8 ovarian.
Assay [4] concerns OVCAR-5 ovarian.
In assay [5] the test system is OVCAR-4 ovarian.
Assay [6] concerns SK-OV-3 ovarian.
In assay [7] the test system is IGROV1 ovarian.
Assay [8] has as its system OVCAR-3 ovarian.
Assay [9] relates to HS 578T breast.
Assay [10] relates to NCI/ADR-RES ovarian.
Assay [11] relates to T-47D breast.
For assay [12], the system named is BT-549 breast.
Assay [13] has as its system MDA-MB-435 melanoma.
Assay [14] relates to SW-620 colon.
Assay [15] deals with MCF7 breast.
The subject of assay [16] is HCT-116 colon.
The subject of assay [17] is HCC-2998 colon.
The test system of assay [18] is KM12 colon.

The panel holds about 83,000 compounds, 20% with a hit somewhere; the sample as a whole holds those more often.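 96-well plates, one dose, 48 hours. Percent growth reported; active if below 10.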 Unmarked numbers belong to inactive results. Calls of active or inactive are those of the source.

`COc1cc2nc3cc([N+](=O)[O-])ccc3c(NCCCNCC(C)(C)O)c2cc1OC`: the growth in [1] was 5.93% (active); in assay [2], -9.27% (active); in assay [3] it was -45% (active); in [4], -3.65% (active); in assay [5], -37.2% (active); in assay [6] it was -46% (active). Further, the growth in [7] was -18% (active); in assay [8], -60.3% (active); in assay [9] it was -18.6% (active); in assay [10] it was 87.6%; in [11] it was -40.6% (active); in assay [12], -71.3% (active). In addition, the growth was -85.8% (active) in [13]; -11.8% (active) in [14]; -33.5% (active) in [15]; -46% (active) in assay [16]; -70.2% (active) in assay [17]; -47.2% (active) in assay [18].

Turning to `Nc1cc2ccncc2c2ccccc12`, the growth in [1] is 0.467% (active); in assay [2] it was 84.1%; in [3], 57.6%; in assay [4] it was 76.2%; in [5], 82.4%; in assay [6], 66.2%. Also, the growth in [7] was 58.7%; in assay [8] it was 75.4%; in assay [9] it was 116%; in assay [10], 53.2%; in assay [11], 82.3%; in assay [12], 70.5%. The growth is 59.8% in assay [13]; 62.7% in [14]; 51.5% in assay [15]; 38.3% in assay [16]; 83% in assay [17]; 68.6% in [18].

In the case of `O=C(O)c1cccc2c1-c1ccccc1C2=O`, the growth in assay [1] is 94.2%; in assay [2], 124%; in assay [3] it was 103%; in [4] it was 92.2%; in assay [5], 105%; in assay [6] it was 103%. Further, the growth in [7] is 85%; in assay [8], 102%; in assay [9], 97.7%; in [10], 100%; in [11] it was 93.1%; in assay [12], 85.8%. The growth was 97.7% in assay [13]; 95.7% in [14]; 92.3% in assay [15]; 92.6% in assay [16]; 99% in assay [17]; 97.9% in assay [18].

Turning to `COc1cc(OC)c(/C=C/c2cc[n+](C)c3ccccc23)c(OC)c1`, the growth is -16.8% (active) in assay [1]; -2.59% (active) in [2]; -8.8% (active) in [3]; 49.4% in assay [4]; 13.6% in [5]; -10.8% (active) in [6]. Moreover, the growth in assay [7] was 6.79% (active); in assay [8] it was -26.6% (active); in assay [9], 18.8%; in assay [10], 91.3%; in assay [11], 9.89% (active); in assay [12], 24%. The growth in assay [13] was 4.33% (active); in assay [14] it was 19.8%; in [15] it was 5.4% (active); in assay [16], 11.4%; in assay [17] it was 10%; in assay [18], -19.9% (active).

Turning to `CCOC(=O)c1ccc2c(c1)nc(/C=C/c1ccc(Cl)cc1)n2-c1cc(C(C)(C)C)[nH]n1`, the growth is 52.2% in assay [1]; 52.3% in [2]; 38.5% in [3]; 110% in assay [4]; 38.3% in assay [5]; 43.3% in assay [6]. In addition, the growth in [7] was 15.4%; in [8], 22.2%; in assay [9], 51.3%; in assay [10], 68%; in [11] it was 56.2%; in assay [12] it was 57.4%. The growth was 62.7% in assay [13]; 64.9% in assay [14]; 42.4% in assay [15]; 52% in assay [16]; 88.4% in assay [17]; 54% in assay [18].

Turning to `CCN(CC)CCCC(C)N/C(=C1\C(=O)NC(=O)\C1=C(/NC(C)CCCN(CC)CC)c1cccc(OC)c1)c1cccc(OC)c1` (centres undefined), the growth in assay [1] was -25.1% (active); in assay [2], -35.7% (active); in [3] it was 5.58% (active); in assay [4], 1.93% (active); in assay [5], -23.3% (active); in [6] it was 11.8%. The growth in assay [7] was -18.5% (active); in [8], -11.3% (active); in assay [9], 38.4%; in [10], 2.36% (active); in assay [11], 48.6%; in [12] it was 2.98% (active). For the same compound, the growth in assay [13] is -81.6% (active); in [14], 0.116% (active); in [15], 0.0378% (active); in assay [16] it was 2.62% (active); in [17], -89.2% (active); in [18], 1.06% (active).

With `N#Cc1c2c(nc3n[nH]c(N)c13)CCCC2`, the growth in assay [1] is 93.6%; in assay [2], 100%; in assay [3], 111%; in assay [4], 93.8%; in [5] it was 101%; in assay [6], 116%. Besides, the growth in assay [7] is 109%; in [8], 100%; in assay [9] it was 117%; in [10] it was 105%; in assay [11] it was 98%; in assay [12], 130%. The growth in [13] is 106%; in assay [14], 96%; in [15], 110%; in assay [16] it was 101%; in assay [17], 92.6%; in [18], 111%.

As for `C(=N\Nc1nnn(Cc2ccccc2)n1)/c1ccccc1`, the growth in assay [1] is 17.2%; in [2], 31.2%; in [3], 39.8%; in [4], 93.1%; in [5], 79.4%; in assay [6], 35.9%. Further, the growth in assay [7] is 50.4%; in assay [8], -38.1% (active); in assay [9], 36.5%; in assay [10] it was -0.167% (active); in assay [11], 45.6%; in assay [12], 46.5%. Moreover, the growth in assay [13] is -26.1% (active); in [14] it was 35.2%; in assay [15], 27.5%; in [16], 43.8%; in assay [17], 45.6%; in assay [18], 19.4%.

The values above are taken from PubChem BioAssay (NCI).
